The list is not random: actives were taken first. Their share in the collection is about 2.9%.
D3 antag: D3 dopamine receptor (human) antagonism | P35462 | D3R cells, DiscoveRx beta-arrestin luminescence, antagonist mode; active compounds read low | max response, negative = inhibition, % | AID 652054 | hit rate 2.5% among 360,000; in the data active = max response below about -50%; inconclusive = no clear call, values can overlap the other calls; note: % is set by controls: 0 for no effect and ±100 for the full control effect
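Cells plated overnight at 1500 cells/well, then exposed to library compounds with dopamine controls for 90 minutes at 37 degrees C. DiscoveRx reagent added for 30–60 minutes at room temperature; luminescence read, quantitative HTS format.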
Rango-impB inh: inhibitors of Rango-importin beta complex formation. Q14974. Rango CFP/YFP FRET sensor + importin beta, 45 min. Potency, µM (top dose mostly 92.2 µM), for the others: at the highest dose inhibition of complex formation. hit rate 0.031% among 340,000. AID 540263;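 note: potency is the fitted concentration of half-maximal effect; 0% = DMSO wells and 100% = buffer wells lacking importin beta; nearly all actives have a fitted effect of over 15% in size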
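FRET biosensor (snurportin 1 IBB flanked by EYFP and cerulean), 50 nM, with compound 5 min, then 0.125 microM importin beta in PBS, 1 mM DTT, 0.02% Tween-20, 0.1% BSA. CFP/YFP ratio read after 45 min at room temperature; pre-read flags interference.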
D3 ag: D3 dopamine receptor (human) agonism; D3R DiscoveRx beta-arrestin cells, luminescence, 90 min; max activation, %; hit rate 0.58% among 410,000; in the data active = max activation above about 30%; note: 0% is about no effect
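Cells at 1500/well, incubated overnight, then treated with pinned compounds (dopamine as control) for 90 min at 37 degrees C. DiscoveRx reagent added for 30 - 60 minutes at room temperature; luminescence read.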
Rango release inh: inhibition of RanGTP-driven Rango-importin beta dissociation; Potency, µM (doses to about 46.1 µM), for inactives: at the top dose activity change, negative = inhibition; hit rate 0.071% among 340,000; Biochemical FRET Rango-importin beta, RanGTP-induced dissociation; AID 540253; O95149+P62826; note: potency is the fitted concentration of half-maximal effect; % of control where 0% means no effect; nearly all actives have a fitted effect of over 45% in size
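Compounds preincubate 5 min with complex of recombinant Rango and importin beta in PBS with 1 mM DTT. Ran (0.6 uM) loaded with 2 mM GTP plus 0.2 uM RCC1 starts dissociation; FRET is recorded 45 min later.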
Mm-Cpn inhibitor: blocks the Methanococcus maripaludis chaperonin Mm-Cpn | purified Mm-Cpn ATPase, ADP Transcreener TR-FRET | Potency, µM (titrated, usually from 76.9 µM), without a hit: at the top dose activity, negative = inhibition, actives largely listed as inhibitors | hit rate 0.031% among 330,000 | AID 504842; active = well fitted inhibition curve with a large enough effect; inconclusive = small, poorly fitted or top-dose-only effect; note: potency is the fitted concentration of half-maximal effect; % is set by controls: 0 for no effect and ±100 for the full control effect; nearly all actives have a fitted effect of over 80% in size
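Purified archaeal chaperonin (25 nM final) was preincubated with compound for 10 min at 37°C, then ATP (10 uM final) was added for 30 min at 37°C in Tris pH 7.4/KCl/MgCl2/DTT buffer. ADP was quantified by HTRF Transcreener TR-FRET.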
PTAP TSG101 blk: blocks PTAP/TSG101 interaction to inhibit HIV-1 budding; Q99816; Fluorescence polarization, FITC-PTAP peptide / Tsg101 binding; Potency, µM (top dose mostly 115 µM), inactives show top-dose activity change, negative = inhibition, hits mostly inhibitors; 340,000 tested, under 10 active; AID 493005; active = well fitted inhibition curve with a large enough effect in the main read-out, with a control signal flat, not every such curve was filed as active; inconclusive = small, poorly fitted or top-dose-only effect, or effect the other way, or a change in a side signal; inactive = no such curve, though single readings can be large or run the other way; note: potency is the fitted concentration of half-maximal effect; % of control where 0% means no effect
Target sequence (Q99816 whole entry, looked up): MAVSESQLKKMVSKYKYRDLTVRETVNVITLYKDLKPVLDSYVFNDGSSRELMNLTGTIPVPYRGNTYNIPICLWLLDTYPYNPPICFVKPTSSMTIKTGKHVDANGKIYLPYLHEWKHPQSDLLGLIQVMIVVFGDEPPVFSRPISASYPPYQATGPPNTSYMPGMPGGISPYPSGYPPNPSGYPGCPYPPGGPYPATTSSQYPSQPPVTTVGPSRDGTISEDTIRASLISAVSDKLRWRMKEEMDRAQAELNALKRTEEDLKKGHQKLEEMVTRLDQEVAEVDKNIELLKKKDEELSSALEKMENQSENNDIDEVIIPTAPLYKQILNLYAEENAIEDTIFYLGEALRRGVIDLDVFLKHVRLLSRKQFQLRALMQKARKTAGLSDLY
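Tsg101 binding domain (10 uM final) was mixed with compound and a FITC-labeled PTAP peptide (50 nM final) in HEPES pH 7.5 buffer with NaCl, Tween 20, EDTA and TCEP; fluorescence polarization was read after 20 min at r.t.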
The depositor's hits bear a star; ? = inconclusive; · = not tested or not shown; ! = not confirmed by another sample. Unless noted, calls come from the whole dose curve.

SMILES	D3 antag	Rango-impB inh	D3 ag	Rango release inh	Mm-Cpn inhibitor	PTAP TSG101 blk
CCOC(=O)N1CCN(C(=O)c2ccc3c(c2)N(C)C(=O)/C(=C\c2ccc(OCC)c(OC)c2)S3)CC1	63	?	46*	-12%	-2%	-3%
Cc1cc(C)c(CN2CCN(C(=O)Cn3cnc4c(NCc5ccccc5)ncnc43)CC2)c(C)c1	11	1%	31*	20%	0%	-1%
CCN(CC)C(=O)CSc1nsc(SCC(=O)N(CC)CC)c1C#N	-55*	1%	-3	0%	2%	-5%
Cc1cccc2c1cnn2C(=O)CCC(=O)N1CCC(C)CC1	-57*	-3%	1	-1%	0%	1%
O=C(Nc1c2c(nn1-c1ccccc1)CS(=O)C2)c1ccc(S(=O)(=O)N2CCOCC2)cc1 (stereo unspecified)	0	0%	2	-8%	-6%	0%
FC(F)(F)c1nnc(-c2ccccc2)nc1Sc1ccccc1	?	-2%	-10	-3%	-1%	0%
CC(=O)N[C@H]1[C@H]([C@H](O)[C@H](O)CO)OC(C(=O)O)=C[C@@H]1N=C(N)N	·	·	-7	·	·	·
CS(=O)(=O)NCCCNc1ccc(Cl)cc1[N+](=O)[O-]	-50*	6%	-3	-9%	-3%	-4%
CSc1ccccc1COC(=O)Nc1ccccc1C	-23	-1%	0	-5%	0%	0%
O=C(Cn1ncc2c3ccccc3n(Cc3ccc(Cl)cc3)c2c1=O)N1CCCCCC1	·	·	-10	·	·	·
Cc1cc(=O)oc2cc(OCC(O)CN3CCN(c4ccccc4)CC3)ccc12 (stereo unspecified)	0	0%	37*	-6%	-1%	-12%
Cc1cc(F)cc(-c2cc(C(=O)NCC3CCCCC3)[nH]n2)c1	?	·	-11	·	·	·
NC(=O)C1CCN(c2nc(-c3ccc(Cl)cc3)cs2)CC1	·	·	·	·	-2%	·
CC(=O)Nc1cccc(O)c1	-1	-2%	83*!	-2%	1%	1%
COc1cc(CNCCN2CCOCC2)ccc1OCc1cccc(Cl)c1	3	1%	-7	2%	1%	-3%
CC1CN(S(=O)(=O)c2ccc(F)cc2)C(C)N1C(=O)N1CCOCC1 (stereo unspecified)	10	2%	-1	15%	3%	-6%
CC1Nc2ncnc(N3CCN(c4ccccc4)CC3)c2N(Cc2ccc(Br)cc2)C1=O (stereo unspecified)	-156*	1%	-79	-15%	1%	0%
CCOc1cccc(CN2CCCC(C(=O)c3cc(Cl)ccc3OC)C2)c1O (stereo unspecified)	-106*	-1%	-20	3%	-1%	-7%
CCN1CCN(c2cc(C)c3cc(NC(=O)c4cc(OC)c(OC)c(OC)c4)ccc3n2)CC1	·	·	-26	·	·	·
COc1ccc(CNc2oc(/C=C/c3cc(OC)c(OC)c(OC)c3)nc2C#N)cc1	·	·	15	·	·	·
CC(C)(C)c1ccc(C(=O)N2CCC2(C)C(=O)Nc2cccc3ncccc23)cc1 (stereo unspecified)	-17	·	84*	·	·	·
COc1ccccc1CNS(=O)(=O)c1ccc(-c2cc(C(F)(F)F)on2)s1	·	·	-13	·	·	·
c1ccc(-c2ccccc2OCCCN2CCCCCC2)cc1	?	3%	-1	0%	0%	-1%
COc1ccc(CC(=O)Nc2ccc(-c3nc4ccccc4s3)c(C)c2)cc1OC	·	·	2	·	·	·
CC1CCCN(CCOc2cccc(Oc3ccccc3)c2)C1 (stereo unspecified)	-61*	7%	-29	0%	-1%	-11%
SMILES	D3 antag	Rango-impB inh	D3 ag	Rango release inh	Mm-Cpn inhibitor	PTAP TSG101 blk
Fc1ccc2c(c1)-c1nc(-c3ccccc3)cc(-c3ccccc3)c1CO2	·	·	-4	·	·	·
O=C(COCc1cc(-c2ccc3c(c2)OCO3)on1)Nc1cc(C(F)(F)F)ccc1Cl	·	·	4	·	·	·
COc1ccc(C(CCNCc2ccc(N(C)C)cc2)c2ccccc2OC)cc1 (stereo unspecified)	-55*	6%	-30	1%	-1%	-4%
Cc1ccc(C(C)C)c(OCC(=O)N/N=C/c2cccn2C)c1	37	1%	31*	24%	-4%	-4%
CN(C)c1ccc(/C=C2/C[N+](C)(C)C/C(=C/c3ccc(N(C)C)cc3)C2=O)cc1	-23	?	-22	16µM*	·	54%
COc1cc(/C=C2\COC/C(=C\c3cc(OC)c(OC)c(OC)c3)C2=O)cc(OC)c1OC	-63*	?	-12	11%	1%	-7%
CCn1c(SCC(=O)NNC(=O)Cc2ccccc2)nnc1-c1ccccc1	-51*	2%	-10	-7%	1%	·
Cc1cccc(N2CCN(Cc3ccoc3)CC2)c1C	-87*	1%	-32	3%	0%	-1%
CCOc1ccc(Oc2nc(NC)nc(N3CCOCC3)n2)nn1	·	·	-13	·	·	·
Cc1cc(-c2ccc(S(=O)(=O)N3CCN(c4ccccc4F)CC3)s2)on1	-18	1%	-5	1%	-26%	2%
COc1ccc(CCC(=O)NC2CC(=O)N(c3ccc(F)cc3)C2)cc1 (stereo unspecified)	·	·	-17	·	·	·
Cc1cccc(NC(=S)N/N=C/c2ccc([N+](=O)[O-])s2)c1	-97*	0%	-6	2%	-2%	-5%
COC(=O)Nc1ncc(CN2CCc3ccccc3C2)s1	-74*	-5%	-33	0%	2%	-4%
COc1ccc(CSc2nnc(Cc3sc(-c4ccccc4)nc3-c3ccccc3)o2)cc1	2	-1%	2	12%	35µM*	-5%
COc1ccc(S(=O)(=O)NCc2cccn2Cc2cccc(C)c2)cc1OC	·	·	3	·	·	·
C=C(C)c1cccc(C(C)(C)NC(=O)NC2CCN(Cc3ccccc3)CC2)c1	-77*	0%	-15	-1%	0%	-3%
C=Cc1ccc(Cn2c(C(=O)O)c(CNCc3ccccc3)c3ccc(C)cc32)cc1	·	·	-13	·	·	·
COc1ccc(C2(O)CCN(CCCCOc3ccccc3)CC2)cc1	-90*	-7%	-34	2%	-1%	1%
O=C/C(=C\Nc1ccc(Cl)cn1)c1nc2cc(Cl)ccc2o1	-5	?	0	?	·	1%
CCOc1ccccc1NC(=O)c1ccc2c(O)c(S(=O)(=O)c3ccccc3)c(=O)[nH]c2c1	-12	·	0	·	·	·

Compound activity (PubChem)
